Activity calls are given as the source filed them. No rule for the calls is given here.

This experiment in a line: Brca1-Bard1 BiLC signal decrease – luminescence, single concentration, counter-screen for Mdm2/MdmX interaction inhibitor project, confirmation (AID 504668). The settings on record: Brca1/Bard1 bimolecular luciferase complementation counterscreen, at 8 µM, active compounds read high.
Regarding `CCCc1c(NC(=O)Nc2ccc(F)cc2)cnn1-c1ccccc1`, the inhibition is 29.3% (active).

Consider `COc1ccc(NC(=O)CSc2nc3c(sc4ccccc43)c(=O)n2CCCN2CCCC2)cc1`, for which the inhibition was 23.1% (active).

Take `CN1CCN(C(=O)CCCN2C(=O)/C(=C/c3ccccc3)SC2=S)CC1`: the inhibition was 30.5% (active).

For the compound `O=C(NC(Cc1c[nH]c2ccccc12)C(=O)Nc1ccc(F)c([N+](=O)[O-])c1)c1cccs1` (stereo not given), the inhibition is 24.8% (active).

Regarding `Cc1ccc(N=Nc2ccc(O)c3ncccc23)cc1C`, the inhibition was 25.6% (active).

Turning to `Cc1ccc(C(C)C)c(OCc2nn(CC(=O)c3ccc(Cl)cc3)c3[n+]2CCCCC3)c1`, the inhibition is 25% (active).

As for `C/C(=N\NC(=O)c1nnn(-c2nonc2N)c1CN(C)c1ccccc1)c1ccccc1O`, the inhibition is 30.5% (active).

With `COc1cccc(/C=N/NC(=O)c2c(C)nc3ccc(Br)cn23)c1O`, the inhibition was 32.3% (active).

Consider `N=c1ccn2c(n1)OC1C(O)C(CO)OC12` (stereo not given), for which the inhibition is 45.7% (active).

In the case of `Cn1c(C(=O)NCc2cccs2)cc2oc3ccccc3c21`, the inhibition was 27.7% (active).

Consider `O=C(CCS(=O)(=O)c1ccc(Cl)cc1)Nc1nc(-c2ccncc2)cs1`, for which the inhibition was 25.6% (active).

For the compound `S=C(NNc1ccc2ccccc2c1)NC1CCCCC1`, the inhibition was 34.4% (active).

Consider `Cc1ccc(C(=O)Nc2nc(-c3ccccn3)cs2)s1`, for which the inhibition is 34.6% (active).

Turning to `CN1CCN(C(c2ccc(C(F)(F)F)cc2)c2ccc3cccnc3c2O)CC1` (stereo not given), the inhibition is 27.9% (active).

`Cc1ccc2c(C)nc(Nc3nc(CSc4nc5ccccc5[nH]4)cc(=O)[nH]3)nc2c1`: the inhibition is 32.5% (active).

As for `CC(C)(C)c1ccc(OCC(=O)N/N=C/c2cc(Br)ccc2OC(=O)c2ccco2)cc1`, the inhibition was 27% (active).

For the compound `O=C(Nc1ccc(Cl)cc1)Nc1ccc(Cl)c(Cl)c1`, the inhibition was 26.8% (active).

For the compound `Cc1ccc(-n2c(C)cc(/C=c3/sc4nc5ccccc5n4c3=O)c2C)cc1`, the inhibition was 27.7% (active).

For the compound `CC(C)C(=O)N1CCN(c2ccc(NC(=O)c3ccc([N+](=O)[O-])o3)cc2)CC1`, the inhibition was 23.4% (active).

Consider `Cc1ccc(NC(=O)Cn2nnc(C(=O)NCCc3ccccc3)c2N)cc1Cl`, for which the inhibition was 29.3% (active).

Consider `COc1ccc(O)c(/C=N/NC(=O)c2ccc(OCc3cccc(Br)c3)cc2)c1`, for which the inhibition is 32.8% (active).

Consider `Cc1ccc(NC(=O)c2ccccc2NS(=O)(=O)c2ccc(Cl)s2)cc1`, for which the inhibition is 28.9% (active).

Regarding `CC(C)(C)c1ccc(-c2nnc3sc(-c4ccccn4)nn23)cc1`, the inhibition was 30.2% (active).

Turning to `CCN(CC)c1ccc(/C=N/NC(=O)CCC(=O)NCc2ccccc2)c(O)c1`, the inhibition was 33.7% (active).

Consider `Nc1ccc(C(=O)OCc2nc3cc4ccccc4cc3[nH]2)cc1`, for which the inhibition is 34.5% (active).

On to `CCOC(=O)c1cnc(-n2nc(C)cc2C)nc1NNc1nc(-c2ccccc2)cc(-c2ccccc2)n1`, for which the inhibition was 25% (active).

As for `O=C(/C=C/c1ccccc1)NC(NC(=S)Nc1ccc(Cl)cc1Cl)C(Cl)(Cl)Cl` (stereo not given), the inhibition was 23.4% (active).

For `CN1CCN(Cc2cc(COCc3ccccc3)c3cccnc3c2O)CC1`, the inhibition was 29.5% (active).

Turning to `COc1ccc(-c2oc3ncnc(NCCCN(C)C)c3c2-c2ccc(OC)cc2)cc1`, the inhibition is 28.6% (active).

With `CC(=O)NC(=S)Nc1ccc(NC(=S)NC(=O)/C=C/c2ccco2)cc1`, the inhibition is 35% (active).

As to `COc1ccc(NC(=O)Nc2cccc3c2O[C@H](CN(C)Cc2ccc(-c4ccccc4)cc2)[C@@H](C)CN([C@H](C)CO)C3=O)cc1`, the inhibition is 31% (active).

Take `COc1cccc(/C=N/NC(=O)CNC(=O)C(c2ccccc2)c2ccccc2)c1O`: the inhibition is 28.6% (active).

Take `Brc1ccc2ncnc(Nc3ccc(N4CCOCC4)cc3)c2c1`: the inhibition is 25.5% (active).

As to `Cc1ccc(-n2c(-c3ccccc3)c[n+]3c2CCc2ccccc2-3)c(C)c1`, the inhibition was 26.4% (active).

Consider `COC(=O)[C@@]1(Cc2ccccc2)[C@H]2C(=O)N(Cc3ccccc3)C(=O)[C@H]2[C@H]2CN=C(SCc3ccccc3)N21`, for which the inhibition was 34.6% (active).

With `O=C(/C=C/c1ccccc1)NC(NC(=S)Nc1cc(Cl)ccc1Cl)C(Cl)(Cl)Cl` (stereo not given), the inhibition is 31.2% (active).

As for `CC[C@@H](C(=O)[C@@H](C)[C@@H](O)[C@H](C)CCc1ccc(C)c(O)c1C(=O)O)[C@H]1O[C@](CC)([C@H]2CC[C@](O)(CC)[C@H](C)O2)C[C@@H]1C`, the inhibition was 35.2% (active).

Turning to `FC(F)(F)c1ccc(CN2C[C@@H]3C(c4ccccc4)C4(c5ccccc5)CC3(C4)[C@H]2c2ccccc2)cc1` (stereo not given in full), the inhibition was 27.2% (active).

Take `CN(C)CCNC(=O)/C(=C/c1ccc(-c2ccc(Cl)cc2Cl)o1)NC(=O)c1ccccc1`: the inhibition was 26.3% (active).

With `CCN1CCN(Cc2ccc(NC(=O)c3ccc(C)c(NC(=O)c4cccc(-c5cn[nH]c(=O)c5)c4)c3)cc2C(F)(F)F)CC1`, the inhibition is 32% (active).
